# Data from PubChem BioAssay (Tox21).
# “And” between values parts separate entries of the source, which are not always exact repeats. Equal entries are not always repeated. Inconclusive results are not listed. A structure can be active in one record and inactive in another. The source made the active and inactive calls. Calls come from the whole dose curve.
# Assay: qHTS assay for small molecule disruptors of the mitochondrial membrane potential - cell viability (AID 720634); note: nearly all actives have a fitted effect of over 20% in size;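 for activity change, negative = cytotoxicity: human HepG2 liver cancer cells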
# Details: HepG2 viability, ATP luminescence (CellTiter-Glo), 1 h; series mostly up to 83.2 µM; activity change, negative = cytotoxicity: at the top concentration
# From the text: U.S. Tox21 Program National Center for Advancing Translational Sciences [NCATS] NIH Chemical Genomics Center [NCGC] U.S. Environmental Protection Agency [EPA] National Institutes of Environmental Health Sciences [NIEHS] National Toxicology Program [NTP] U.S. Food and Drug Administration [FDA] Tox21 Assay Overview: Mitochondrial membrane potential (MMP), one of the parameters for mitochondrial function, is generated by mitochondrial electron transport chain that creates an electrochemical gradient by a series of redox reactions. This gradient drives the synthesis of ATP, a crucial molecule for various cellular processes. Measuring MMP in living cells is commonly used to assess the effect of chemicals on mitochondrial function; decreases in MMP can be detected using lipophilic cationic fluorescent dyes. […] The dye accumulates in the mitochondria of healthy cells as aggregates, with red fluorescence. The mitochondrial potential decreases and the dye could not accumulate in the mitochondria and remains in the cytoplasm in monomers, with green fluorescence. In addition to the mitochondrial potential assay, these cells were also used to test the cytotoxicity by determining the cell viability in the culture based on the quantitation of ATP present. The cytotoxicity was measured in the same assay well of MMP assay.
# Tox21 Assay Protocol Summary: 2,000 HepG2 cells in 5 uL/well were dispensed into black, clear-bottom 1536-well plates using a Multidrop Combi (Thermo Scientific) dispenser. The assay plates were incubated for an overnight at 37 C to allow cells to attach to the wells, followed by the transfer of 23 nL compound or DMSO vehicle by a pin tool (Kalypsys). The plates were incubated for 1 hr at 37 C and 5% CO2, followed by the addition of 5 uL of 2X m-MPI dye into each well using Flying Reagent Dispenser (Aurora Discovery) and then CellTiter-Glo reagent was added at 4 uL/well and incubated 30 min at room temperature. Then luminescence intensity was quantified on a ViewLux CCD-based plate reader.
# % is set by controls: 0 for no effect and ±100 for the full control effect; potency is the fitted concentration of half-maximal effect.
Structure (SMILES),"activity change, negative = cytotoxicity",Potency
CCCc1cc(C(N)=S)ccn1,-12.6% (inactive),
CC(=O)OC/C=C(\C)CC/C=C(\C)CCC=C(C)C,-1.64% (inactive),
CC1(C)CO[C@@H](CC(=O)O)CN1,13.8% (inactive),
CCCCC/C=C\CCC=O,14.5% (inactive),
Cn1c(N)c(N=O)c(=O)n(C)c1=O,-1.26% [at 95.3 µM] (inactive),
O=C1CCCC(=O)C1,10.3% (inactive),
CC(C(=O)O)c1ccc(CC2CCCC2=O)cc1 (stereo not given),3.8% (inactive),
CCCCCOC(=O)CCCCC,-2.28% (inactive),
O=C(O)CNC(=O)c1ccc([N+](=O)[O-])cc1,1.17% (inactive),
O=C1CCCN1C1CCCCC1,8.82% (inactive),
CCCCOCCOCCOCc1cc2c(cc1CCC)OCO2,,inactive and 17.4 µM (active)
Nc1ccccc1S(=O)(=O)O,3.8% (inactive),
CC(=O)Nc1ccc(S(N)(=O)=O)cc1,13.3% (inactive),
N=C(N)c1ccccc1,5.25% (inactive),
O=S(O)CO,,inactive
OC(CCN1CCCCC1)(c1ccccc1)C1CC2C=CC1C2 (stereo not given),,inactive
CCN1CCC[C@H]1CNC(=O)c1cc(S(N)(=O)=O)ccc1OC,-17.1% (inactive),
Cc1cc2c(cc1S(N)(=O)=O)S(=O)(=O)CCC2,-2.16% [at 39.1 µM] (inactive),
CC/C=C\CC/C=C/C(OCC)OCC,-2.94% (inactive),
CC(C)(CC(=O)O)C(=O)O,-5.55% (inactive),

Structure (SMILES),"activity change, negative = cytotoxicity",Potency
CN1CC(=O)NC1=N,-2.94% (inactive),
C[N+](C)(C)CCCCCC[N+](C)(C)C,14.6% (inactive),
COC(=O)c1cc(C(=O)OC)cc(S(=O)(=O)O)c1,9.15% (inactive),
Nc1c2c(nc3ccccc13)CCCC2O (stereo not given),5.09% (inactive),
CC(C)(O)C#CC(C)(C)O,6.22% [at 95.3 µM] (inactive),
CCOC(=O)c1cccc(N)c1,-8.7% (inactive),
CCn1ccnc1CC1COc2ccccc2O1 (stereo not given),4.15% (inactive),
CCCC(=O)O[C@]1(C(=O)CO)CC[C@H]2[C@@H]3CCC4=CC(=O)CC[C@]4(C)[C@H]3[C@@H](O)C[C@@]21C,7.19% (inactive),
CN(C)CCCSc1ccccc1NC(=O)/C=C/c1ccccc1,-6.69% (inactive),
CCc1nccnc1CC,14.4% [at 39.1 µM] (inactive),
CC(C)(O)C(=O)c1ccccc1,-9.97% (inactive),
Cc1ccc(=O)n(-c2ccccc2)c1,4.42% (inactive),
Cc1cccn2c(=O)c(-c3nnn[nH]3)cnc12,4.25% (inactive),
Cc1c(NC(C)C)c(=O)n(-c2ccccc2)n1C,-2.41% (inactive),
Cc1cccc(C)c1NC(=O)C(C)N (stereo not given),-8.07% [at 39.1 µM] (inactive),
NC(=O)c1cn(Cc2c(F)cccc2F)nn1,-5.75% (inactive),
O=C1NC(=O)[C@@]2(CCOc3ccc(F)cc32)N1,3.94% (inactive),
O=[N+]([O-])c1ccc(F)cc1F,5.94% [at 95.3 µM] (inactive),
CN(C(=O)c1c(O)c2ccccc2n(C)c1=O)c1ccccc1,6.11% (inactive),
C=COCC1CCC(CO)CC1 (stereo not given),-7.06% (inactive),
